Source: ChEMBL document CHEMBL4649984, “CBP30, a selective CBP/p300 bromodomain inhibitor, suppresses human Th17 responses” (Proc Natl Acad Sci U S A, 2015)
“And” between values parts separate entries of the source, which are not always exact repeats. Equal values may be shown once.

Experiments:
[1] = biological target: Bromodomain-containing protein 4 (Homo sapiens) (UniProt O60885); conditions: Compound concentration 10.0 uM, Protein concentration 2.0 uM
[2] = biological target: T1, Transcription intermediary factor 1-alpha (Homo sapiens) (UniProt O15164); conditions: Compound concentration 10.0 uM, Protein concentration 2.0 uM
T1 sequence (whole entry): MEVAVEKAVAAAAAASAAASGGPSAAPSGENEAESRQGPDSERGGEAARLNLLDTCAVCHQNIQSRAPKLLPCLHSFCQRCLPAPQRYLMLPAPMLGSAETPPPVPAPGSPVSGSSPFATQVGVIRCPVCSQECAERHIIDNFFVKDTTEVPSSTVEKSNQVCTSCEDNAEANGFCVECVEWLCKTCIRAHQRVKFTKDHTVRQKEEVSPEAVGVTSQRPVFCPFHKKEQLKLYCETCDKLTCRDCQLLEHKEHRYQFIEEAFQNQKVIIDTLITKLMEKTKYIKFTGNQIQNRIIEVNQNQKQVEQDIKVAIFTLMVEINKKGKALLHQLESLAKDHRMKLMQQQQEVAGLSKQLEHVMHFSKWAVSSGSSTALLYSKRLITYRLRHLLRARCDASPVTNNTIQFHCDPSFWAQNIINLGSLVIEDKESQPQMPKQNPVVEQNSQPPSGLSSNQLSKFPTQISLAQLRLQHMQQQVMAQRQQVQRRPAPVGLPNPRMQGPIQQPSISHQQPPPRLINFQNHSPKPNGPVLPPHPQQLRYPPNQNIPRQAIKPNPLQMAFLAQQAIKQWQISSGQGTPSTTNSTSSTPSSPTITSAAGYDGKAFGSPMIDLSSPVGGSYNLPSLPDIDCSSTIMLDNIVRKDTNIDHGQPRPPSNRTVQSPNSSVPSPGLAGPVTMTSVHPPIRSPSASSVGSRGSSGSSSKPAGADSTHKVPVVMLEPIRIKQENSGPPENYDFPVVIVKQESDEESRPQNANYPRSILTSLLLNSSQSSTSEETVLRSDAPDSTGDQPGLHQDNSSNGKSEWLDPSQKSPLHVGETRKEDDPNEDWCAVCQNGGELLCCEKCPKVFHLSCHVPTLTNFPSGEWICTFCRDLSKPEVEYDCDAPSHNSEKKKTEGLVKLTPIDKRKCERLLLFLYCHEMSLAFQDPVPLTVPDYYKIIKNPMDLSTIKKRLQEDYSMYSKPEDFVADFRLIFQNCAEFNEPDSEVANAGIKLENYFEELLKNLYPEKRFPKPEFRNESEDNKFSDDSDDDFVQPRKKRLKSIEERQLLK

## COc1ccc(CCc2nc3cc(-c4c(C)noc4C)ccc3n2C[C@H](C)N2CCOCC2)cc1Cl
[1]
  ΔTm: 1.65 °C and 2.75 °C
[2]
  ΔTm: 0.88 °C
